Source: PubChem BioAssay (EPA / NIEHS)
Inconclusive results are not listed. Active and inactive are the calls of the source. Rule for the calls, unless noted: active = hit-call score of the fitted dose curve at least 0.9, where 1 is the maximum; inconclusive = response in the unintended direction; inactive = score below 0.9.

Experiments:
[1] = ATG_TAL_CIS: Attagene CIS-FACTORIAL HepG2 Assay for human TAL Basal Promoter (AID 2282966; active = hit-call score of the fitted dose curve at least 0.9, where 1 is the maximum; inactive = score below 0.9;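 note: background control endpoint measuring basal TAL promoter reporter mRNA not a specific factor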); settings: HepG2 Attagene cis-factorial TAL promoter reporter; actives raise or lower the signal
Summary of the method: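 After 24 hours of chemical exposure, transfected HepG2 cells yielded RNA that was converted to 6-FAM-labelled, HpaI-digested reporter fragments for capillary electrophoresis. Values derive from bidirectional fitting against DMSO controls.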

[2] = ATG_TGFb_CIS: Attagene CIS-FACTORIAL HepG2 Assay for human Transforming Growth Factor (TGF) (AID 2282967; active = hit-call score of the fitted dose curve at least 0.9, where 1 is the maximum; inactive = score below 0.9); settings: HepG2 Attagene CIS TGFb reporter, mRNA transcription; actives raise or lower the signal
Summary of the method: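 HepG2 cells transiently transfected with cis-promoter-driven multiple reporter units measure endogenous TF activity; reporter mRNA quantified at 24 h by RT-PCR, FAM labeling, HpaI digestion and capillary electrophoresis. Bidirectional fit vs DMSO.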

[3] = ATG_VDRE_CIS: Attagene CIS-FACTORIAL HepG2 Assay for human Vitamin D Receptor Element (VDRE) (AID 2282968; active = hit-call score of the fitted dose curve at least 0.9, where 1 is the maximum; inactive = score below 0.9); settings: HepG2 VDRE cis-reporter transcription, actives raise or lower the signal
Summary of the method: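 Readout is VDRE-driven reporter mRNA reflecting endogenous factor activity in human HepG2 cells, sampled 24 h post-dose. Quantification used labelled RT-PCR products separated by capillary electrophoresis; bidirectional analysis relative to DMSO.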

[4] = molecular target: X-box-binding protein 1 (Homo sapiens) (UniProt P17861); assay: ATG_Xbp1_CIS: Attagene CIS-FACTORIAL HepG2 Assay for human X-box Binding Protein 1 (XBP1) (AID 2282972; active = hit-call score of the fitted dose curve at least 0.9, where 1 is the maximum; inactive = score below 0.9); settings: HepG2 XBP1 cis-element reporter, Attagene multiplex; actives raise or lower the signal
Summary of the method: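 Read-out: fluorescent reporter mRNA fragments resolved by capillary electrophoresis after RT-PCR. Human HepG2 liver cells carried transfected cis-promoter reporter units and were exposed to chemicals for 24 hours. Gain or loss of signal fitted relative to DMSO baseline.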

[5] = molecular target: Glucocorticoid receptor (Homo sapiens) (UniProt P04150); assay: ATG_GR_TRANS: Attagene TRANS-FACTORIAL HepG2 Assay for human Glucocorticoid Receptor (GR) (AID 2282978); settings: HepG2 Attagene TRANS GR reporter, mRNA transcription;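 note: activators score as hits since higher reporter transcript over DMSO is fitted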
Summary of the method: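 HepG2 cells transiently transfected with GAL4-UAS reporter units and exogenous GR-Gal4 chimera, dosed 24 h. Reporter mRNA by RT-PCR, FAM labeling, HpaI digest and capillary electrophoresis; gain-of-signal fit versus DMSO.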

[6] = molecular target: Bile acid receptor (Homo sapiens) (UniProt Q96RI1); assay: ATG_FXR_TRANS: Attagene TRANS-FACTORIAL HepG2 Assay for Farnesoid X Receptor (FXR) (AID 2282979); settings: HepG2 Attagene TRANS FXR-GAL4 reporter transcription;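 note: hits raise reporter mRNA above DMSO so AC50 marks FXR activation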
Summary of the method: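 Transient transfection of HepG2 with multiplexed GAL4-UAS reporter units; exogenous FXR-GAL4 chimera. Dose 24 h → TriZol RNA → oligo(dT) RT → PCR, 6-FAM primer extension, HpaI cut → CE. Gain vs DMSO.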

[7] = molecular target: Oxysterols receptor LXR-alpha (Homo sapiens) (UniProt Q13133); assay: ATG_LXRa_TRANS: Attagene TRANS-FACTORIAL HepG2 Assay for human Liver X Receptor alpha (LXRa) (AID 2282980); settings: HepG2 Attagene TRANS reporter, LXRa transactivation
Summary of the method: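 Transfect HepG2 with GAL4-UAS multiplex reporter constructs (TRANS format, chimeric receptor-GAL4); treat 24 h; extract RNA, reverse-transcribe, PCR-amplify, FAM-label, HpaI-digest; resolve fragments by capillary electrophoresis. Upward response vs DMSO.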

[8] = ATG_M_06_TRANS: Attagene TRANS-FACTORIAL HepG2 Assay for M06 Transcription Factor (Internal Marker) (AID 2282983); settings: HepG2 Attagene TRANS M06 internal marker reporter;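 note: reporter transcript level by RT-PCR then capillary electrophoresis fluorescence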
Summary of the method: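 Background control endpoint: reporter mRNA from transiently transfected HepG2 after 24 h dosing, detected by RT-PCR with capillary electrophoresis fluorescence. Analysed for gain versus DMSO.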

[9] = ATG_M_32_TRANS: Attagene TRANS-FACTORIAL HepG2 Assay for M32 Transcription Factor (Internal Marker) (AID 2282984); settings: HepG2 Attagene TRANS M32 internal marker reporter;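 note: transcript level of a background control reporter unit measured by RT-PCR and capillary electrophoresis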
Summary of the method: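 Internal background reporter in transfected HepG2: after 24 h chemical exposure, RNA reverse-transcribed, reporter cDNA amplified, fluorescently labelled and HpaI-cut, then sized by capillary electrophoresis. Gain of signal fitted against DMSO control.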

[10] = molecular target: Transcriptional activator Myb (Homo sapiens) (UniProt P10242); assay: ATG_Myb_CIS: Attagene CIS-FACTORIAL HepG2 Assay for human Myeloblastosis (Myb) Proto-Oncogene Transcription Factor (AID 2282986; active = hit-call score of the fitted dose curve at least 0.9, where 1 is the maximum; inactive = score below 0.9); settings: HepG2 Attagene CIS-FACTORIAL Myb reporter transcription; actives raise or lower the signal
Summary of the method: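 Transiently transfected HepG2 cells carrying a multiplexed cis-promoter reporter set report endogenous Myb activity after 24 h compound exposure. Reporter mRNA is read by RT-PCR with capillary electrophoresis of fluorescent products, fitted bidirectionally against DMSO.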

[11] = molecular target: Nuclear respiratory factor 1 (Homo sapiens) (UniProt Q16656); assay: ATG_NRF1_CIS: Attagene CIS-FACTORIAL HepG2 Assay for human Nuclear Respiratory Factor 1 (NRF1) Orphan Gene (AID 2282987; active = hit-call score of the fitted dose curve at least 0.9, where 1 is the maximum; inactive = score below 0.9); settings: HepG2 NRF1 cis-element reporter, Attagene multiplex; actives raise or lower the signal
Summary of the method: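 HepG2 cells transiently transfected with multiple cis-regulated reporter units, exposed 24 h. Reporter mRNAs measured by RT-PCR, fluorescent labelling, HpaI digestion and capillary electrophoresis; bidirectional fitting against DMSO.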

[12] = molecular target: Oxysterols receptor LXR-beta (Homo sapiens) (UniProt P55055); assay: ATG_LXRb_TRANS: Attagene TRANS-FACTORIAL HepG2 Assay for human Liver X Receptor beta (LXRb) (AID 2282981); settings: HepG2 Attagene TRANS GAL4-LXRb reporter, mRNA
Summary of the method: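 After 24 h chemical treatment of transfected HepG2 cells carrying exogenous NR-Gal4 chimeras, reporter mRNA was quantified by fluorescent RT-PCR and capillary electrophoresis; activity taken as increase over DMSO controls.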

[13] = molecular target: Hepatocyte nuclear factor 4-alpha (Homo sapiens) (UniProt P41235); assay: ATG_HNF4a_TRANS: Attagene TRANS-FACTORIAL HepG2 Assay for human Hepatocyte Nuclear Factor 4 alpha (HNF4a) (AID 2282982); settings: HepG2 HNF4a transactivation reporter, mRNA readout
Summary of the method: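 Activity of an exogenous HNF4a–Gal4 fusion scored as induced GAL4-UAS reporter transcripts after 24 h chemical exposure of transfected human HepG2 cells. Read-out via RT-PCR with 6-FAM labelling and capillary electrophoresis; rise over DMSO baseline.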

[14] = molecular target: Nuclear receptor subfamily 1 group I member 3 (Homo sapiens) (UniProt Q14994); assay: ATG_CAR_TRANS: Attagene TRANS-FACTORIAL HepG2 Assay for human Constitutive Androstane Receptor (CAR) (AID 2282969); settings: HepG2 Attagene TRANS-FACTORIAL CAR reporter;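 note: activators raise reporter mRNA above DMSO so AC50 marks induction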
Summary of the method: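 Signal is reporter mRNA induction relative to DMSO, measured 24 h after dosing by RT-PCR with fluorescent primer extension and capillary electrophoresis. Human HepG2 liver cells carried transiently transfected chimeric NR-Gal4/GAL4-UAS reporter constructs.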

[15] = ATG_M_19_TRANS: Attagene TRANS-FACTORIAL HepG2 Assay for M19 Transcription Factor (Internal Marker) (AID 2282974); settings: HepG2 Attagene TRANS-FACTORIAL M19 internal marker reporter
Summary of the method: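 HepG2 transiently transfected with GAL4-UAS multiplex reporter constructs, exposed 24 h; reporter RNA quantified by RT-PCR, 6-FAM labeling, HpaI digestion and capillary electrophoresis; internal background marker fitted upward versus DMSO.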

[16] = ATG_GAL4_TRANS: Attagene TRANS-FACTORIAL HepG2 Assay for GAL4 (Internal Marker) (AID 2282976); settings: HepG2 Attagene TRANS GAL4 internal marker reporter
Summary of the method: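 First, HepG2 cells were transfected with reporter units under GAL4-UAS control. Next, they were treated with chemical for 24 h. Finally, RNA was reverse-transcribed, PCR-amplified, FAM-labelled and resolved by capillary electrophoresis, with induction scored against DMSO.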

[17] = molecular target: Nuclear receptor subfamily 4 group A member 2 (Homo sapiens) (UniProt P43354); assay: ATG_NURR1_TRANS: Attagene TRANS-FACTORIAL HepG2 Assay for human Nuclear Receptor Related Protein 1 (NURR1) (AID 2282985); settings: HepG2 Attagene TRANS reporter, mRNA readout
Summary of the method: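 Reporter transcript induction, measured by RT-PCR with fluorescent labelling, HpaI digestion and capillary electrophoresis, after 24 hr dosing of human HepG2 cells transiently expressing an exogenous NR-Gal4 fusion with GAL4-UAS-driven reporters; DMSO as baseline.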

[18] = molecular target: Steroid hormone receptor ERR1 (Homo sapiens) (UniProt P11474); assay: ATG_ERRa_TRANS: Attagene TRANS-FACTORIAL HepG2 Assay for human Estrogen-Related Receptor alpha (ERRa) (AID 2282971); settings: HepG2 Attagene TRANS reporter, ERRa transactivation
Summary of the method: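 Reporter transcript induction was quantified by RT-PCR and capillary electrophoresis of FAM-labelled, HpaI-cut products after 24 h treatment of HepG2 cells carrying transiently transfected GAL4-UAS reporter units and an exogenous ERRa-Gal4 fusion; activity scored as increase over DMSO.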

[19] = molecular target: Estrogen-related receptor gamma (Homo sapiens) (UniProt P62508); assay: ATG_ERRg_TRANS: Attagene TRANS-FACTORIAL HepG2 Assay for human Estrogen-Related Receptor gamma (ERRg) (AID 2282977); settings: HepG2 Attagene TRANS reporter, ERRg transactivation;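 note: hits increase reporter signal over DMSO so potencies reflect activators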
Summary of the method: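 Exogenous NR-Gal4 chimera activity measured as reporter transcript induction after 24 h in transiently transfected HepG2 cells. RNA reverse-transcribed, PCR-amplified, 6-FAM-labelled and resolved by capillary electrophoresis; increase over DMSO baseline.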

[20] = molecular target: Estrogen receptor (Homo sapiens) (UniProt P03372); assay: ATG_ERa_TRANS: Attagene TRANS-FACTORIAL HepG2 Assay for human Estrogen Receptor alpha (ERa) (AID 2282970); settings: HepG2 Attagene TRANS ERa GAL4 reporter, mRNA
Summary of the method: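 Liver-derived HepG2 cells expressing chimeric nuclear receptor-Gal4 proteins from transient transfection were exposed for 24 hours. Gain of reporter mRNA signal versus DMSO, read by capillary electrophoresis of FAM-labelled PCR products, was recorded.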

Measured: outcome

X-box-binding protein 1 (Homo sapiens), sequence (P17861 whole entry, looked up, the tested form may be a part): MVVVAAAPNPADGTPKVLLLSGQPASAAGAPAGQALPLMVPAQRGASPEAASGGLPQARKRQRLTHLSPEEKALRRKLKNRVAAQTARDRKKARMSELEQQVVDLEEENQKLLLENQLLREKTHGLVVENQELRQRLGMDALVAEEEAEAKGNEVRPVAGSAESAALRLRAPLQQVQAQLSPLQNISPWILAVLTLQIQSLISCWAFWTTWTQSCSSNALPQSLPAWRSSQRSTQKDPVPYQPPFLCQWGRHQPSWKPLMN
Oxysterols receptor LXR-beta (Homo sapiens), sequence (P55055 whole entry, looked up, the tested form may be a part): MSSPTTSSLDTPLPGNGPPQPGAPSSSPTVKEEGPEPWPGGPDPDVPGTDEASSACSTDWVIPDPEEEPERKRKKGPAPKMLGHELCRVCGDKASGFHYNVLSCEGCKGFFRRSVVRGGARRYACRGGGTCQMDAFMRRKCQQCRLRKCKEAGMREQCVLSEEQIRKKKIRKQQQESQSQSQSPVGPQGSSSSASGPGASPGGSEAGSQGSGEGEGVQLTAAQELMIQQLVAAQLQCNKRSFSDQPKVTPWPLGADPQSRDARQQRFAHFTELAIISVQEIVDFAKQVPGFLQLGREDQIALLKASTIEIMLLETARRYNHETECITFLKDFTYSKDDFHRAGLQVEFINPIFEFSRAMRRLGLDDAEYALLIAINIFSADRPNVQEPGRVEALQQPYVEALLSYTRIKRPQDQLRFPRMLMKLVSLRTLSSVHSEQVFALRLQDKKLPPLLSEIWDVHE
Nuclear respiratory factor 1 (Homo sapiens), sequence (Q16656 whole entry, looked up): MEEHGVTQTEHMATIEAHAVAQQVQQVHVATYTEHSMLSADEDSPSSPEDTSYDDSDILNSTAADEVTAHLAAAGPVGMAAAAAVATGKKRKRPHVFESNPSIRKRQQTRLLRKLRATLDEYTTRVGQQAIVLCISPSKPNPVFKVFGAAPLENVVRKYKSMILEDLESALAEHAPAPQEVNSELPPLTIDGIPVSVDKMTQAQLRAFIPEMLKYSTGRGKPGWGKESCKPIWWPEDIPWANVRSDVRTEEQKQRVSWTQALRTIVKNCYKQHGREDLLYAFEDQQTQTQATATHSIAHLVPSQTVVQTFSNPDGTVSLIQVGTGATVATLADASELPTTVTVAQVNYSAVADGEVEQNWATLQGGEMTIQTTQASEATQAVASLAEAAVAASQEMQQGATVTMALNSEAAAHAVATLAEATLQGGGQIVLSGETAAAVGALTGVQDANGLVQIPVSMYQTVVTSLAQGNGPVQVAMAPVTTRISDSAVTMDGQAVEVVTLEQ
Bile acid receptor (Homo sapiens), sequence (Q96RI1 whole entry, looked up, the tested form may be a part): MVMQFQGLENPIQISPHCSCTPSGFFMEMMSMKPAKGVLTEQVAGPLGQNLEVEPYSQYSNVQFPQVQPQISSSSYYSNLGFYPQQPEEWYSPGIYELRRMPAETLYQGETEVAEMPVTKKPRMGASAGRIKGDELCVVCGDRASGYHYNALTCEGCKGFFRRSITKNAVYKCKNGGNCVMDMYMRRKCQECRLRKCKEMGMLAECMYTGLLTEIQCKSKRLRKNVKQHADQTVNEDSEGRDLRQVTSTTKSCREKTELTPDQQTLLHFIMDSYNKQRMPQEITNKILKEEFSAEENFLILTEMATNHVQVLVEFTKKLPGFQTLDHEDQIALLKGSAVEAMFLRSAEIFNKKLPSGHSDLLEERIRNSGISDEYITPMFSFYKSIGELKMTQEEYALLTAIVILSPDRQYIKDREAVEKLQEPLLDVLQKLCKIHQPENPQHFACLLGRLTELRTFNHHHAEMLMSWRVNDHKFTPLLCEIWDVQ
Nuclear receptor subfamily 1 group I member 3 (Homo sapiens), sequence (Q14994 whole entry, looked up, the tested form may be a part): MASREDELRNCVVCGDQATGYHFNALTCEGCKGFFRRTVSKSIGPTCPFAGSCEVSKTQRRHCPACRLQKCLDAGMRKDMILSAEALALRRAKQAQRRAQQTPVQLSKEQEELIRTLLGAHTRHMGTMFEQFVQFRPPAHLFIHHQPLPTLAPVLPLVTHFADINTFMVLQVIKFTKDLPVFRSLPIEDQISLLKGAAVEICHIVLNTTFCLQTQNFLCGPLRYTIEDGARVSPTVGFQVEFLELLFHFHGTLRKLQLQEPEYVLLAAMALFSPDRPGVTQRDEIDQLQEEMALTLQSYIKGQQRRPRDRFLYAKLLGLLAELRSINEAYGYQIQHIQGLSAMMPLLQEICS
Transcriptional activator Myb (Homo sapiens), sequence (P10242 whole entry, looked up): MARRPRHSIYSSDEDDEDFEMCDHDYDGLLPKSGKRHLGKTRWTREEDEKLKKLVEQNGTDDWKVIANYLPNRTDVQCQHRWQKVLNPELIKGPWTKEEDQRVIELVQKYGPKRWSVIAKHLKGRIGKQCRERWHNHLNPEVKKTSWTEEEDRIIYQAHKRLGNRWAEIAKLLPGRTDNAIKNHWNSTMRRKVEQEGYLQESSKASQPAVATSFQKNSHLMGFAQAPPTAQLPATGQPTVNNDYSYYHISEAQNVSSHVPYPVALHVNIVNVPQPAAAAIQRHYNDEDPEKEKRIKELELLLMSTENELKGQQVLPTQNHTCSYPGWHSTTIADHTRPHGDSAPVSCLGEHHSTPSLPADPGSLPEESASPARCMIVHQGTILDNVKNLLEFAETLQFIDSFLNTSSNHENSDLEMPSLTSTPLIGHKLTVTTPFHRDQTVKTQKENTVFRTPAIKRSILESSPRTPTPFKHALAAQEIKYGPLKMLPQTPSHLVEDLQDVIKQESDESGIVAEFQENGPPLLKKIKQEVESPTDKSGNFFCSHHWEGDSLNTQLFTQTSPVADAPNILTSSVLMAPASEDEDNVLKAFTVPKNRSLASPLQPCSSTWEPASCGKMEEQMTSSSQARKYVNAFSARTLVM
Hepatocyte nuclear factor 4-alpha (Homo sapiens), sequence (P41235 whole entry, looked up, the tested form may be a part): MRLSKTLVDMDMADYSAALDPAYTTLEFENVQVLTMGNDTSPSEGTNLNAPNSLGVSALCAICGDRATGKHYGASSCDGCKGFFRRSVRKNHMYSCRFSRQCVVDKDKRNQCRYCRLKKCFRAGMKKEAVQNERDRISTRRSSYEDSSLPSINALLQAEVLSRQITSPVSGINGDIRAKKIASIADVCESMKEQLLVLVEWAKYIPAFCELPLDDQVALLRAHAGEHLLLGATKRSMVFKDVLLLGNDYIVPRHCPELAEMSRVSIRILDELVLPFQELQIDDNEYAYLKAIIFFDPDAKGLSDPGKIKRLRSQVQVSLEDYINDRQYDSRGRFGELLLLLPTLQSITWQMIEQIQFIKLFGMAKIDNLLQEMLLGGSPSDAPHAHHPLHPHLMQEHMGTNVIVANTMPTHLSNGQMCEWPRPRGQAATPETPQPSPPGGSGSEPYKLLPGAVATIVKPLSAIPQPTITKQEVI
Oxysterols receptor LXR-alpha (Homo sapiens), sequence (Q13133 whole entry, looked up, the tested form may be a part): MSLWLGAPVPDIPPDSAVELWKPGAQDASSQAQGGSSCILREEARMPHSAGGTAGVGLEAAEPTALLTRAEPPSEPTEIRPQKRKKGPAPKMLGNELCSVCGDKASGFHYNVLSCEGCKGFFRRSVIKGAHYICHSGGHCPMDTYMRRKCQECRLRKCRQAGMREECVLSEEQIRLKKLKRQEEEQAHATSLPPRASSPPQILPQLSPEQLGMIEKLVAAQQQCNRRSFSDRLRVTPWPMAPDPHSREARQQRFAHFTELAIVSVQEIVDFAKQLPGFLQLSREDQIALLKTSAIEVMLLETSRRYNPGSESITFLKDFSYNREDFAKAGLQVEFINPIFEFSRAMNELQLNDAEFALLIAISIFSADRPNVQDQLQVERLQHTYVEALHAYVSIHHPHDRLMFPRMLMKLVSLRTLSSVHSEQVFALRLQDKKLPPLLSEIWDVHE
Glucocorticoid receptor (Homo sapiens), sequence (P04150 whole entry, looked up, the tested form may be a part): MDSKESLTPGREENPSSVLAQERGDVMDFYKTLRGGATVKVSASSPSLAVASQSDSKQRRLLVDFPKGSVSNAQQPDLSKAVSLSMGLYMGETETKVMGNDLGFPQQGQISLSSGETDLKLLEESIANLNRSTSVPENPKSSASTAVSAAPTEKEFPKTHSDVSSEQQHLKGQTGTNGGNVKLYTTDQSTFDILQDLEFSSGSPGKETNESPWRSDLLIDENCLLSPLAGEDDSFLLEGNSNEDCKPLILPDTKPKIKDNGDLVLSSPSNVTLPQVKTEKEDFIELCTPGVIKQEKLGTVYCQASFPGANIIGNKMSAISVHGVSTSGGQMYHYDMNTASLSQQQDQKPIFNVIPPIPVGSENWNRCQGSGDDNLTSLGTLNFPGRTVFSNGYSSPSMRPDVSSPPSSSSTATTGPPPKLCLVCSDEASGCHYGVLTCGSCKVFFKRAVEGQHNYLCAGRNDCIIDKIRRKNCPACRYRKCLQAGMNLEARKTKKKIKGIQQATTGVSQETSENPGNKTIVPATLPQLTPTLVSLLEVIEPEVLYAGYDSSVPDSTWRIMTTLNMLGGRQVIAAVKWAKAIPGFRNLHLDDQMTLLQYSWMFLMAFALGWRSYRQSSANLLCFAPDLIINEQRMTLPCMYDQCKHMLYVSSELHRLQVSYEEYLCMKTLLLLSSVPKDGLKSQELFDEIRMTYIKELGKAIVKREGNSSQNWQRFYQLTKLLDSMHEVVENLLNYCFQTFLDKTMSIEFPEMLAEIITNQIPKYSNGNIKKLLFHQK
Nuclear receptor subfamily 4 group A member 2 (Homo sapiens), sequence (P43354 whole entry, looked up, the tested form may be a part): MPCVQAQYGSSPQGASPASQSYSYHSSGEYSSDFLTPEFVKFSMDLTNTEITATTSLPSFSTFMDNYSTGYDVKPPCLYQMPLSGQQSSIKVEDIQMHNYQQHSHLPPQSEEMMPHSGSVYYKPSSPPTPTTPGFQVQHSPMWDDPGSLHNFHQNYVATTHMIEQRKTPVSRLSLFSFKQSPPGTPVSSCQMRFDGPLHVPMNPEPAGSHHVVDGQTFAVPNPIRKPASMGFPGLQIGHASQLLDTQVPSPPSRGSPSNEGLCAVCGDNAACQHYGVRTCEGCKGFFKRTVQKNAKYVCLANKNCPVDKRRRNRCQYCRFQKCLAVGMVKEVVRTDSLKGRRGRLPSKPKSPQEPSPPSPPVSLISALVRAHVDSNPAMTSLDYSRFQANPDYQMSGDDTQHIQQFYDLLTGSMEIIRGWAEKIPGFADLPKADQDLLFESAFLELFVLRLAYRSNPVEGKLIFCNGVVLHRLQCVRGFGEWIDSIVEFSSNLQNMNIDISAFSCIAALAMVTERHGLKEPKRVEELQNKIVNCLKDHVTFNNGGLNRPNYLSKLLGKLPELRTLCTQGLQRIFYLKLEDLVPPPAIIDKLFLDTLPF

C=C1CC[C@H](O)C/C1=C/C=C1\CCC[C@]2(C)[C@@H]([C@H](C)/C=C/[C@H](C)C(C)C)CC[C@@H]12
inactive: [1] | [2] | [3] | [4] | [5] | [6] | [7] | [8] | [9] | [10] | [11]

C=C(C)[C@H]1CC=C(C)C(=O)C1
not listed: [6] | [14] | [15] | [16] | [17] | [18] | [19] | [20]
inactive: all other assays above

CC(C)C[C@H](NC(=O)OCC1c2ccccc2-c2ccccc21)C(=O)O
not listed: [3] | [5] | [9] | [17] | [18] | [19] | [20]
inactive: all other assays above

CCCC(C)=O
inactive: [1] | [2] | [4] | [7] | [13] | [8] | [17] | [10] | [11]

NC(=S)NNC(N)=S
inactive: [1] | [2] | [4] | [15] | [16] | [5] | [6] | [13] | [9] | [10] | [11]

O=C(O)c1ccc(O)cc1
not listed: [3] | [5] | [7] | [12] | [16] | [20]
inactive: all other assays above

Nc1ccc2c(O)cc(S(=O)(=O)O)cc2c1
inactive: [1] | [2] | [14] | [7] | [13] | [8] | [17] | [10] | [11]

Nc1ccccc1[N+](=O)[O-]
not listed: [3] | [7] | [13] | [14] | [16] | [19] | [20]
inactive: all other assays above

CCCCCCC(C)(C)S
not listed: [3] | [6] | [13] | [15] | [18] | [19] | [20]
inactive: all other assays above

Cc1[nH]c(=O)c(C#N)cc1-c1ccncc1
inactive: [1] | [2] | [20] | [4] | [8] | [11]

CCCC(=O)OCCc1ccccc1
inactive: [1] | [2] | [3] | [5] | [8] | [17] | [10] | [11]

OCC#CCO
inactive: [1] | [2] | [3] | [5] | [6] | [8] | [9] | [17] | [10] | [11]
